21 compounds from PubChem BioAssay (NCATS) can be followed below.

Assay [1] is described as follows: qHTS Assay for Identification of Small Molecule Agonists for Thrombopoietin (TPO) Signaling Pathway (AID 917). Put shortly:
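Activators of TPO signaling were sought in murine Ba/F3 cells transfected with the human receptor, using a luciferase gene driven by the Glycoprotein IIb promoter; 24-hr compound exposure at 37 C alongside 26 pM TPO, in IL-3-free medium.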
A general note: qHTS replaces the single test concentration by a dilution series.

Assay [2] deals with Muscarinic acetylcholine receptor M1 (Rattus norvegicus) (UniProt P08482). Briefly: qHTS Assay for Antagonists of Acetylcholine Muscarinic M1 Receptor: Kinetic Measurement of Intracellular Calcium Response (AID 943). Further: nearly all actives have a fitted effect of over 75% in size. Further: potency means the concentration at half of the fitted maximal effect. The essentials: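 Intracellular calcium flux, recorded with Fluo-4 in a kinetic plate reader, served as signal; the response to carbachol at EC80 (100 nM final) was taken as maximal over minimal fluorescence after a 10 min compound pre-incubation in rat M1-CHO cells.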
Sequence of Muscarinic acetylcholine receptor M1 (Rattus norvegicus) (P08482 whole entry, looked up): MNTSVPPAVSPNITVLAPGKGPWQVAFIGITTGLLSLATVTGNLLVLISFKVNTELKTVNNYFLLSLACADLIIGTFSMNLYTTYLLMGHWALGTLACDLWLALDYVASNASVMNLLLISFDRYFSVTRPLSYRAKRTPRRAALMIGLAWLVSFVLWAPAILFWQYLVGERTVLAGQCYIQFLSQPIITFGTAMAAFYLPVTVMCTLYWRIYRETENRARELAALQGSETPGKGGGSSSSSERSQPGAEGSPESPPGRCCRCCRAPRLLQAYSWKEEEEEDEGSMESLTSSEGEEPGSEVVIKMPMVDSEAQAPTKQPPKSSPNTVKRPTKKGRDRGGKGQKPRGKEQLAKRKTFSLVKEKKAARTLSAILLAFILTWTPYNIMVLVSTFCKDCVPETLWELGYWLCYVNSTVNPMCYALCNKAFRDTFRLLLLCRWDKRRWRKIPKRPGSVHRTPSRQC

For assay [3] the target is unchanged. Briefly: qHTS Assay for Antagonists of Acetylcholine Muscarinic M1 Receptor: Measurement of IP-One Response (AID 944). Further: nearly all actives have a fitted effect of over 75% in size. Further: potency means the concentration at half of the fitted maximal effect. The essentials: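 Steps: plate transfected CHO-M1 cells overnight; add test compound, 10 min; add carbachol (200 nM, EC80) in stimulation buffer with LiCl; incubate 30 min; add labelled IP1 tracer and anti-IP1 antibody in lysis buffer; read HTRF after 10 min.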

For assay [4], the target named is Pyruvate kinase (Leishmania mexicana) (UniProt Q27686). The assay can be described thus: qHTS Validation Assay for Inhibitors of Leishmania Mexicana Pyruvate Kinase (AID 945). The essentials:
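Pyruvate kinase activity of E451W LmPYK (0.2 nM) was followed as ATP output after 1 h at room temperature with 0.5 mM PEP and 0.1 mM ADP, detected by PKLight luminescence.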

Assay [5] addresses Pyruvate kinase PKM (Homo sapiens) (UniProt P14618). The assay can be described thus: qHTS Assay for Activators of Human Muscle Pyruvate Kinase (AID 954; active means well fitted curve in the direction sought with a large enough effect, not every such curve was filed as active). The essentials:
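Luminescence from a luciferase ATP-detection/stop reagent reported PKM2 activity. Reactions contained 0.1 nM purified human enzyme, 0.5 mM PEP, 0.1 mM ADP and 7 mM MgCl2 at pH 7.2, run 1 h at RT.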

The target in assay [6] is Alpha-galactosidase (Coffea arabica) (UniProt Q42656). Briefly: Counterscreen for Glucocerebrosidase Inhibitors: qHTS Assay for Coffee Bean alpha-Galactosidase at pH 4.5 (AID 957). Further: series mostly up to about 77 µM. Put shortly: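 AC50 values derive from Hill-equation modeling of concentration-response data, normalized to no-enzyme and full-activity controls. The pH 4.5 citrate assay used 2 nM coffee bean enzyme and 80 uM fluorogenic substrate for 20 min.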
Sequence of Alpha-galactosidase (Coffea arabica) (Q42656 whole entry, looked up): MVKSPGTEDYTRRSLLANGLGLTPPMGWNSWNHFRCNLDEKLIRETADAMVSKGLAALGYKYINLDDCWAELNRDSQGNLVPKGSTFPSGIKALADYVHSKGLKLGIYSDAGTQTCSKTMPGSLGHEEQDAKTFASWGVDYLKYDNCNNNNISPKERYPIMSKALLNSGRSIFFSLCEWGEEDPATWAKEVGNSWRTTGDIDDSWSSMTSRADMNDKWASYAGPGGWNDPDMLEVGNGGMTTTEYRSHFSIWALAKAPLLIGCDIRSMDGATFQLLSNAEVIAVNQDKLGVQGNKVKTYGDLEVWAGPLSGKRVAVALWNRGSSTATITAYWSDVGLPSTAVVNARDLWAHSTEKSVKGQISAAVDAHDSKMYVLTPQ
(The purpose of a counterscreen is to sort out artefacts and off-target activity.)

A short description of assay [7]: MultiTox-Fluor Cytotoxicity Assay - LYMP1-001 - Dead Cells (AID 946).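 Further: cells exposed to compound for 16 h.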 The essentials: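 AC50 from Hill fit of concentration-response; data normalized to DMSO (basal) and 15 uM tetraoctylammonium bromide (100%). LYMP1-001 lymphoblastoid cells, 2500/well, 16 hr compound at 37 C; dead-cell protease fluorescence, Ex/Em 485/520.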
A short description of assay [8]: MultiTox-Fluor Cytotoxicity Assay - LYMP1-001 - Live Cells (AID 947). Further: potency means the concentration at half of the fitted maximal effect.
The nature of assay [9]: Cell Viability - LYMP1-002 - Assay at 16 hr (AID 948). Further: potency means the concentration at half of the fitted maximal effect. Put shortly:
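LYMP1-002 human lymphoblastoid cells, 2500/well; 5 hr 37 C; cpd 16 hr 37 C; CellTiter-Glo 30 min RT; luminescence (ATP). Concentration-response, Hill-fit AC50. Pos ctrl tetraoctylammonium bromide.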

Assay [10] is described as follows: MultiTox-Fluor Cytotoxicity Assay - LYMP1-002 - Live Cells (AID 955).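 Further: cells exposed to compound for 16 hours.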 Further: potency means the concentration at half of the fitted maximal effect. Put shortly: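 Cytotoxicity in the human lymphoblastoid line LYMP1-002 is measured as loss of live-cell protease activity after 16 h treatment in complete culture medium. AC50 is derived from Hill-equation fits of qHTS concentration-response data.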
Assay [11] can be described thus: MultiTox-Fluor Cytotoxicity Assay - LYMP1-003 - Dead Cells (AID 961).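 Further: cells exposed to compound for 16 h at 37 °C; nearly all actives have a fitted effect of over 70% in size.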 Put shortly: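 Human lymphoblastoid LYMP1-003 cells (2500/well) were treated with compounds for 16 hr at 37 C in complete medium. Dead-cell protease release was read by bis-AAF-R110 fluorescence (Ex/Em 485/520). AC50 came from Hill fits, normalized to DMSO and 15 uM tetraoctylammonium bromide.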

A short description of assay [12]: MultiTox-Fluor Cytotoxicity Assay - LYMP1-003 - Live Cells (AID 962).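 Further: cells exposed to compound for 16 hours at 37 °C.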 Further: potency means the concentration at half of the fitted maximal effect. The essentials:
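Cells plated at 2500 per well and incubated 5 hr; compounds added and incubated 16 hr at 37 C; MultiTox-Fluor reagent added for 60 min at room temperature; fluorescence of liberated AFC measured at 405/510 nm.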

A short description of assay [13]: Cell Viability - LYMP1-003 - Assay at 24 hr (AID 963). Further: potency means the concentration at half of the fitted maximal effect. Put shortly:
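Acute toxicity in LYMP1-003 lymphoblastoid cells: 24 hr compound treatment at 37 C, ATP measured with CellTiter-Glo after 30 min at room temperature. AC50 derived by fitting the Hill equation to qHTS titrations.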

Assay [14] is described as follows: Confirmation and Secondary Assay for Modulators of Hemoglobin Beta Chain Splicing at IVS2 705 locus (AID 930).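 Further: HeLa cells stably expressing the EGFP-705 splicing reporter; GFP fluorescence per well restored by corrected splicing of the IVS2-705 intron in EGFP; series mostly up to about 46 µM.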 The essentials:
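Assay measures total GFP intensity per well in HeLa EGFP-705 cells after 2 days with compound; mis-splicing normally truncates EGFP, so fluorescence indicates corrected splicing.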

Assay [15] can be described thus: Cell Viability - LYMP2-001 (AID 921).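 Further: cells exposed to compound for 24 h at 37 °C; nearly all actives have a fitted effect of over 70% in size.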 Further: potency means the concentration at half of the fitted maximal effect. The essentials: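 CellTiter-Glo luminescence (intracellular ATP) after 24 hr compound exposure at 37 C, 2500 lymphoblastoid cells/well in complete medium. AC50 fitted with standard Hill equation; tetraoctylammonium bromide positive control.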
Assay [16] is described as follows: MultiTox-Fluor Cytotoxicity Assay - LYMP1-002 - Dead Cells (AID 960).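 Further: cells exposed to compound for 16 h at 37 °C; nearly all actives have a fitted effect of over 60% in size.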 Put shortly: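 Acute cytotoxicity in a human lymphoblastoid line is scored as rising dead-cell protease signal after 16 hr exposure at 37 C, measured fluorometrically (485/520).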
A short description of assay [17]: qHTS Assay for Identification of Small Molecule Antagonists for Thrombopoietin (TPO) Signaling Pathway (AID 918). Further: potency means the concentration at half of the fitted maximal effect; nearly all actives have a fitted effect of over 60% in size. The settings on record: TPO-dependent cell signaling reporter, antagonist mode. Put shortly: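 First, Ba/F3 reporter cells expressing human TPO receptor were held overnight without IL-3. Next, compound and 26 pM TPO were added. After 24 hrs incubation at 37 C, luciferase luminescence under the Glycoprotein IIb promoter was recorded.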

“And” between values parts separate entries of the source, which are not always exact repeats. Identical values can stand only once. Records with an inconclusive call do not appear. Where a structure was tested more than once in an assay, its records may differ in their call. The source made the active and inactive calls. Unless noted, the call rests on the fitted dose curve; in most records, active means well fitted curve in the direction sought with a large enough effect; inconclusive means small, poorly fitted or top-dose-only effect, or another doubt; inactive means no such curve, though single readings can be large; an effect the other way counts as inactive or inconclusive.

Sequence of Pyruvate kinase (Leishmania mexicana) (Q27686 2-499 E452W): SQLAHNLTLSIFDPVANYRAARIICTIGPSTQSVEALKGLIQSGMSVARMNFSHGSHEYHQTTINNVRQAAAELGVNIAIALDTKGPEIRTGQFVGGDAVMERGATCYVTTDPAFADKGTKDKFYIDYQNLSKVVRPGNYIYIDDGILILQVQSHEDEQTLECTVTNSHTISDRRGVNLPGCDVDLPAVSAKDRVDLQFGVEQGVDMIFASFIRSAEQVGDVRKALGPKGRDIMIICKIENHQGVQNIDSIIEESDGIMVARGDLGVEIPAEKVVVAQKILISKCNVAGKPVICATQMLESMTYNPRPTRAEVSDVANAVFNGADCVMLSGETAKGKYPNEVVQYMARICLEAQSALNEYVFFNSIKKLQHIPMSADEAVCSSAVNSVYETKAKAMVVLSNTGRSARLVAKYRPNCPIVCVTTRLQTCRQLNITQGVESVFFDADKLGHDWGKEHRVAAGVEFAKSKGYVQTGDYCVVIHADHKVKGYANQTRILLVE
Sequence of Pyruvate kinase PKM (Homo sapiens) (P14618 whole entry, looked up): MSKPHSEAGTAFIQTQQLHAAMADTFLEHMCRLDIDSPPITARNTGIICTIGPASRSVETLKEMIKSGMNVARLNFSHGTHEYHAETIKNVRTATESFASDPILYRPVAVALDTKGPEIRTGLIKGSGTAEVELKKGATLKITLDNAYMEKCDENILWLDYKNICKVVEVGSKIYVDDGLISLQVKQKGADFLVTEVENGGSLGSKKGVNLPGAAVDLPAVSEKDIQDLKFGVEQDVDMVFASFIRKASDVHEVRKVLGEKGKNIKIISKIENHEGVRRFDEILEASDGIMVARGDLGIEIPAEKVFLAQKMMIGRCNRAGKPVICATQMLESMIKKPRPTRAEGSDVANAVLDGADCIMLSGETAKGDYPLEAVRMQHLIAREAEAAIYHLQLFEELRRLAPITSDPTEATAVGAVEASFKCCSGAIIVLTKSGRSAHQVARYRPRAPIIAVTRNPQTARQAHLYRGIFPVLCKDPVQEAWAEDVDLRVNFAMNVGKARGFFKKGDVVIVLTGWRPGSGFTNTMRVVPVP

`C[N+](C)(C)CC#CCOC(=O)Nc1cccc(Cl)c1`: the Potency entry in assay [1], in assay [2], in assay [3] and in [4] was “inactive” in each case. Also, the compound was classed as inactive in [5] and in [6].

As for `O=C1C=CC(=O)C=C1`, the Potency entry in assay [1], in assay [2], in assay [3], in [4], in [7] and in assay [8] was “inactive” throughout. For the same compound, the Potency entry in assay [9], in [10], in [11], in [12] and in assay [13] was “inactive” in each case. Also, the compound was classed as inactive in assay [5] and in assay [6].

For the compound `O=[N+]([O-])c1cc(O)c(O)c([N+](=O)[O-])c1`, the Potency entry in [1], in assay [2], in assay [3] and in assay [4] was “inactive” each time. Also, the call in assay [14], in assay [5] and in [6] was inactive.

Consider `CCCN(CCC)[C@H]1CCc2c(F)ccc(O)c2C1`, for which the Potency result in assay [1] and in assay [4] was “inactive” each time. Further, the Potency in assay [2] was 6.31 µM (active); in [3], 8.91 µM (active). The call in assay [5] and in assay [6] was inactive.

Turning to `NCCc1ccc(S(=O)(=O)F)cc1`, the Potency result in assay [1], in [3] and in assay [4] was “inactive” each time. For the same compound, the call in assay [5] and in [6] was inactive.

For the compound `CC(=O)NBr`, the Potency result in assay [1], in assay [3] and in [4] was “inactive” in each case. Besides, the compound was called inactive in assay [5] and in assay [6].

In the case of `CCCN(CCC)CCc1ccc(O)c(O)c1`, the Potency entry in assay [1], in assay [3] and in assay [4] was “inactive” each time. For the same compound, the result in [5] and in [6] was inactive.

On to `NCCc1c[nH]c2ccc(C(N)=O)cc12`, for which the Potency entry in assay [1], in [3] and in assay [4] was “inactive” in each case. For the same compound, the result in assay [5] and in assay [6] was inactive.

In the case of `O=Cc1ccco1`, the Potency result in [15], in assay [7], in assay [8], in [9], in assay [10] and in [16] was “inactive” in each case. In addition, the Potency result in assay [11], in [12] and in [13] was “inactive” throughout.

`O=C1CCO1`: the Potency entry in [15], in [7], in assay [8], in [9], in assay [10] and in [16] was “inactive” throughout. Besides, the Potency entry in assay [11], in [12] and in [13] was “inactive” in each case. For the same compound, in assay [14], the compound was called inactive.

Regarding `[Cl-].[Cl-].[Hg+2]`, the Potency in assay [15] was 794 nM (active); in [8], 31.6 µM (active); in [9], 10 µM (active); in assay [10], 10 µM (active); in assay [12], 15.8 µM (active); in assay [13] it was 7.94 µM (active). The result in [14] was inactive.

With `c1ccc2cc(CC3=NCCN3)ccc2c1`, the Potency entry in assay [1] and in [4] was “inactive” in each case. Besides, the outcome in assay [5] and in [6] was inactive.

For `c1ccc2c(N3CCNCC3)cccc2c1`, the Potency entry in [1] and in assay [4] was “inactive” in each case. For the same compound, the compound was called inactive in assay [5] and in assay [6].

Turning to `C[C@H]1CCC[C@H](O)CCCCCc2cc(O)cc(O)c2C(=O)O1`, the Potency entry in assay [15], in [7], in assay [8], in assay [9], in assay [10] and in assay [16] was “inactive” each time. Further, the Potency result in assay [11], in [12] and in assay [13] was “inactive” each time.

For `CCOC(=O)c1ccccc1C(=O)OCC`, the Potency entry in assay [15], in [7], in assay [8], in assay [9], in assay [10] and in [16] was “inactive” in each case. Moreover, the Potency entry in [11], in [12] and in assay [13] was “inactive” each time.

Consider `[O]=[Cr](=[O])([OH])[O][Cr](=[O])(=[O])[OH]`, for which the Potency in assay [15] was 12.6 µM (active) and 6.31 µM (active); in assay [13] it was “inactive and 39.8 µM (active)”. Besides, the Potency entry in [7], in assay [8], in [9], in [10], in assay [16] and in [11] was “inactive” each time. For the same compound, the Potency result in assay [12] is “inactive”.

On to `COc1ccc2c(c1)/C(=C/c1cnc[nH]1)C(=O)N2`, for which, in assay [17], the Potency is 10 µM (active). The Potency result in assay [2] and in assay [4] was “inactive” throughout. For the same compound, the compound was called inactive in assay [5] and in assay [6].

With `CCN(CCCl)Cc1ccccc1Br`, the Potency result in assay [1] and in assay [4] was “inactive” throughout. Besides, the call in assay [5] and in [6] was inactive.

Take `COc1ccc2c(c1OC)C(=O)OC2C1c2cc3c(cc2CCN1C)OCO3` (stereo not given): the Potency entry in assay [15], in assay [7], in assay [8], in assay [9], in assay [10] and in assay [16] was “inactive” each time. Further, the Potency entry in [11], in assay [12] and in assay [13] was “inactive” throughout. For the same compound, the compound was classed as inactive in assay [14].

Turning to `NC(=O)CI`, the Potency in [17] was 3.16 µM (active). The Potency result in assay [2] and in [4] was “inactive” in each case. In addition, the outcome in assay [5] was inactive.

Consider `O=C/C=C/c1ccccc1`, for which the Potency result in [15], in assay [7], in assay [8], in [9], in assay [10] and in assay [16] was “inactive” each time. Further, the Potency entry in assay [11], in assay [12] and in [13] was “inactive” throughout.
